# Assay outcomes deposited in PubChem BioAssay by National Center for Advancing Translational Sciences (NCATS).
# Only some compounds are listed: those with a hit (about 12% of all), similar ones and a draw of the others.
# Pf growth 96h: P. falciparum growth inhibition at 96 hour, primary screen for plastid delayed-death inhibitors. hit rate 6.9% among 320,000. AID 504834. P. falciparum luciferase reporter growth, 96 h. Potency, µM (series often up to 28.7 µM), inactives show at the top dose activity change, negative = inhibition, hits mostly inhibitors; note: % is set by controls: 0 for no effect and ±100 for the full control effect
#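 Two-generation exposure (96 h) targets delayed-death phenotype. Reporter parasites carrying integrated firefly luciferase, in red cells at 2% hematocrit and 0.05% parasitemia final, kept at 37 C, 5% CO2; luminescence loss indicates inhibition.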
# Pf growth 48h: P. falciparum growth inhibition at 48 hours (one generation). Potency, µM (series often up to 28.7 µM), for inactives: at the highest dose activity change, negative = inhibition, usual class: inhibitors. AID 504832. hit rate 5.9% among 310,000. P. falciparum luciferase growth in erythrocytes, 48 h; note: % is set by controls: 0 for no effect and ±100 for the full control effect
#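 Growth was read as firefly luciferase luminescence after a 48 h, 37 C, 5% CO2 exposure of compounds to reporter-bearing P. falciparum cultures (0.1% parasitemia, 2% hematocrit final) in Albumax-supplemented RPMI 1640.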
# Sm TGR block: S. mansoni TGR enzyme inhibition | Q962Y6 | purified TGR, DTNB reduction, TNB absorbance 405 nm | Potency, µM (doses to about 114 µM), inactives show at the highest dose activity change, negative = inhibition, most hits filed as inhibitors | hit rate 3% among 360,000; note: % is set by controls: 0 for no effect and ±100 for the full control effect; nearly all actives have a fitted effect of over 60% in size
#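 TGR 20 nM + NADPH 100 uM (dispensed conc.), cpd preinc 15 min RT; start with NADPH (500 uM addition) then DTNB (15 mM addition). Kinetic TNB absorbance, 405 nm filter. Four-parameter Hill fit across titration.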
# SARS PLP yeast: blocks SARS-CoV papain-like protease in a yeast assay. S. cerevisiae expressing SARS-CoV PLpro, growth rescue. Potency, µM (top dose mostly 32.9 µM), without a hit: top-dose activity, positive = growth rescue, hits mostly activators. hit rate 0.19% among 330,000; calls by dose curve; note: 0% is about no effect; nearly all actives have a fitted effect of over 55% in size
# The depositor's hits bear a star; i = inactive; ? = inconclusive; · = no result given. Unless noted, calls come from the whole dose curve; as a rule, active = well fitted curve in the direction sought with a large enough effect; inconclusive = small, poorly fitted or top-dose-only effect, or another doubt; inactive = no such curve, though single readings can be large; an effect the other way counts as inactive or inconclusive. Potency is the fitted concentration of half-maximal effect.
SMILES,Pf growth 96h,Pf growth 48h,Sm TGR block,SARS PLP yeast
Cc1ccc(/C=C/S(=O)(=O)NCC(=O)OCC(=O)Nc2ccc(C(N)=O)cc2)cc1,-7%,11%,-3%,-2%
N#Cc1c(N2C(=O)Nc3ccccc3N2O)sc2c1CCCCCC2,9.3µM*,-25%,-17%,16%
Cc1cccc(NS(=O)(=O)c2c(C)[nH]c(C)c2C(=O)N2CCCC2)c1,?,21%,5%,3%
Cc1cc(OC(=O)c2cc([N+](=O)[O-])ccc2Cl)c([N+](=O)[O-])c(=O)[nH]1,39%,9%,-4%,4%
COC(=O)CCn1c(C)cc(C(=O)COc2ccccc2C(N)=O)c1C,17%,13%,-13%,-5%
CC(C)(C)NC(=O)NC(=O)CSc1ccc(S(=O)(=O)N2CCOCC2)cn1,?,-3%,-8%,7%
Cc1cc(Cl)ccc1C(=O)C1CCCN(C(=O)/C=C/c2cnn(C)c2)C1 (stereo unspecified),4.1µM*,8%,-14%,-1%
Cc1onc(-c2c(Cl)cccc2Cl)c1/C(N)=N/OC(=O)N(C)C,?,?,9%,0%
COc1ccc2nc3oc(C(=O)N4CCC(C(N)=O)CC4)cc3cc2c1,-61%,12µM*,0%,5%
CCN(CC)C(=O)[C@H]1C[C@H](CC(=O)NCc2ccc(OC)c(OC)c2)C(=O)N2CCc3c([nH]c4ccc(Cl)cc34)[C@]12C,·,·,·,2%
O=C(NCCOC(=O)c1ccc(S(=O)(=O)N2CCOCC2)cc1)c1cccnc1,2.3µM*,1%,9%,3%
CCN1C(=O)[C@@H]2[C@@H](c3ccc(-c4cccc(Cl)c4)c(OC)c3)N3CCCC[C@@]3(C(=O)OC)[C@@H]2C1=O,3.7µM*,10µM*,-14%,1%
CCC(C)Nc1nc(-c2ccccn2)nc2ccccc12 (stereo unspecified),0.93µM*,·,-7%,0%
O=C1C(=O)N(C/C=C/c2ccccc2)c2ccccc21,30%,9%,-14%,-3%
Cc1ccc(NC(=O)c2cccc(S(=O)(=O)N3CCc4ccccc4C3)c2)nc1,9.3µM*,7.4µM*,0%,4%
C(=N\N1CCN(Cc2ccccc2)CC1)/c1cccnc1,6.6µM*,33%,-13%,-1%
CN(c1ccccc1)S(=O)(=O)c1ccc(Cl)c(C(=O)Nc2ccc(-c3nc4ccccc4[nH]3)cc2)c1,?,?,-8%,-6%
CC(=O)C[C@H](O)CC(=O)[C@H]1OC(=O)[C@@H](C)CCCCc2ccccc21,·,·,·,1%
O=C(NCCN1C(=O)S/C(=C\c2ccc(Cl)c([N+](=O)[O-])c2)C1=O)C1=COCCO1,?,-8%,-7%,-8%
COc1cc(Nc2ccccc2Cl)c([N+](=O)[O-])nc1[N+](=O)[O-],15µM*,·,40µM*,6%
CCCC(c1nnnn1CS(=O)(=O)c1ccc(C)cc1)N1CCN(c2ccc(F)cc2)CC1 (stereo unspecified),?,17µM*,-13%,-2%
CC(C)N1CC=C(c2c[nH]c3ccccc23)CC1,?,1µM*,-7%,3%
CCCCc1cc(=O)oc2cc(C)cc(OC(C)C(=O)O)c12 (stereo unspecified),4%,1%,9%,5%
CSc1nc2c(c(=O)n1Cc1ccccc1)SC(C)C2 (stereo unspecified),-12%,12µM*,5%,-7%
O=C(Nc1ccncc1)c1cc(S(=O)(=O)N2CCN(c3ccccc3)CC2)ccc1Cl,?,12µM*,0%,2%
SMILES,Pf growth 96h,Pf growth 48h,Sm TGR block,SARS PLP yeast
O=C(c1ccc2c(c1)OCO2)C1CCCN(Cc2ccc(F)c(F)c2)C1 (stereo unspecified),?,7%,5%,3%
CCOc1ccccc1CNC(=O)c1ccc2nc(N3CCOCC3)sc2c1,50%,?,1%,2%
CCOC(=O)C1CCCN(c2nc3c(S(=O)(=O)c4ccc(CC)cc4)nnn3c3ccsc23)C1 (stereo unspecified),·,·,-2%,·
CCNS(=O)(=O)c1ccc(S(=O)(=O)N(Cc2ccccn2)C2CCCCC2)cc1,166%,?,-1%,3%
COP(=O)(OC)C(Nc1ccccn1)c1ccccc1 (stereo unspecified),?,11%,1%,-3%
CCCN(CC1CC1)C(=O)CSc1nnc(-c2ccco2)n1N,19%,18%,50µM*,-1%
O=c1cc(CSc2ccccn2)c2ccccc2[nH]1,9.3µM*,7%,-9%,-1%
Cc1cc(CN2CCCC(CNC(=O)c3ccc(F)cc3)C2)cc(C)c1O (stereo unspecified),12%,-26%,35µM*,1%
COc1ccc(-c2cnnc(N/N=C/c3ccc(O)cc3)n2)cc1,13%,-4%,2%,0%
Cn1c(N)c(C(=O)COC(=O)c2cc(-c3ccco3)nc3ccccc23)c(=O)n(Cc2ccccc2)c1=O,9.3µM*,?,8.9µM*,-3%
CCC(C)[C@@H](CN)NCC1(c2ccccc2)CC1 (stereo partly specified),?,?,-4%,1%
O=c1c2c(ncn2C2CCCC2)n(Cc2ccccc2)c(=O)n1CCOc1ccccc1,?,17µM*,-2%,-8%
COc1ccc(-n2cc(C(=O)Oc3cc(C)cc(C)c3)c3ccccc3c2=O)cc1,·,·,10%,·
Cc1nnc(SCC2=C(C(=O)O)N3C(=O)C(NC(=O)c4cc(F)c(F)cc4Cl)C3SC2)s1 (stereo unspecified),-53%,15%,16µM*,2%
CNC(=O)c1ccc(NC(=O)C2CCN(S(=O)(=O)c3cccc(C(F)(F)F)c3)CC2)cc1,?,13µM*,-6%,1%
COc1ccc(CNC(=O)CCCN2C(=O)CSc3c2c(C)nn3-c2ccccc2)c(OC)c1,·,·,6%,·
COc1ccc(C(=O)/C=C/c2ccc(OC(=O)c3cc(OC)c(OC)c(OC)c3)cc2)cc1,4.7µM*,2.9µM*,9%,1%
CC(C)Oc1ccccc1NC(=O)CSc1nccn1C,1%,13%,8%,-2%
Cc1sc(NC(=O)c2ccco2)c(C(c2cccnc2)N2CCN(CCO)CC2)c1C (stereo unspecified),?,?,-24%,2%
CCOc1cc(CNCCc2ccc(S(N)(=O)=O)cc2)ccc1OCc1ccc(Cl)cc1,?,9.3µM*,6%,?
CCN(CC)C(=O)c1ccc(S(=O)(=O)Cc2ccc(C)cc2)c([N+](=O)[O-])c1,28%,?,7.9µM*,-5%
C/C(=N\Nc1ccc(C)c(Cl)c1)c1cccnc1,-4%,?,14µM*,-7%
Cc1cccc(-c2nc(SCC(=O)N3CCc4ccccc43)c3c(=O)n(C)c(=O)n(C)c3n2)c1,·,·,1%,·
Clc1ccc(SCCCCn2ccnc2)cc1,?,?,5%,-3%
COc1ccc(C2=CC(c3c(C)nn(-c4ccccc4)c3Cl)n3nnnc3N2)cc1OC (stereo unspecified),?,2.3µM*,18µM*,-1%
Cc1c(-c2ccc(Cl)cc2)c(=O)oc2ccc(OC(=O)N3CCOCC3)cc12,·,·,9%,·
C=CCc1cccc(CNc2nc3ccccc3n2CC)c1O,·,15µM*,2%,0%
C#CCOCCOCCOCCNc1nc(N2CCN(C(=O)[C@H](Cc3ccc(O)cc3)n3cc(CCO)nn3)CC2)nc(N2CCN(C(=O)[C@H](Cc3ccc(O)cc3)n3cc(CCO)nn3)CC2)n1,-23%,4%,40µM*,8%
